The nature of assay [1]: NCI Yeast Anticancer Drug Screen. Data for the rad50 strain (AID 155).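 Also: 0% = growth of vehicle-only cultures of the same strain.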 Conditions: S. cerevisiae rad50 strain growth inhibition; at 50.0 µM; active compounds read high. In outline: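 Growth of the mutant yeast was measured after compound exposure and referenced to vehicle-treated cultures.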
A short description of assay [2]: NCI Yeast Anticancer Drug Screen. Data for the mec2-1 strain (AID 157). The settings on record: S. cerevisiae mec2-1 strain, at 50.0 µM, active compounds read high. In outline: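 Mutant yeast (mec2-1) grown with compound; growth inhibition relative to vehicle control reported.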
Assay [3] in a line: NCI Yeast Anticancer Drug Screen. Data for the sgs1 mgt1 strain (AID 161).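 Also: 0% = growth of cultures given vehicle only.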 The settings on record: S. cerevisiae sgs1 mgt1 strain, at 50.0 µM, active compounds read high. In outline: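 Yeast cells carrying a defined DNA-repair defect were exposed to test compounds. Growth inhibition was measured relative to vehicle-treated controls.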
Assay [4] can be described thus: NCI Yeast Anticancer Drug Screen. Data for the cln2 rad14 strain (AID 165).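 Also: 0% = growth equal to vehicle treated cultures.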 Conditions: S. cerevisiae cln2 rad14 strain, at 50.0 µM, active compounds read high. Summed up: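 Readout is yeast growth inhibition versus vehicle-treated controls, using a strain with cln2 and rad14 alterations exposed to compound.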
Assay [5] can be described thus: NCI Yeast Anticancer Drug Screen. Data for the bub3 strain (AID 167). The settings on record: S. cerevisiae bub3 mutant strain, at 50.0 µM, active compounds read high. Summed up: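 Whole-cell yeast assay. The mutant strain was incubated with compounds, and growth inhibition was determined by comparison with vehicle-treated cells.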
Assay [6] can be described thus: NCI Yeast Anticancer Drug Screen. Data for the mlh1 rad18 strain (AID 175). Conditions: S. cerevisiae mlh1 rad18 strain growth inhibition; at 50.0 µM; active compounds read high. In outline: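 Genetically defined yeast (DNA repair-deficient) exposed to compounds; growth inhibition determined relative to vehicle.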

Compounds without any hit were thinned out: in the full panel of roughly 79,000, 15% have a hit. Values without a mark were called inactive. Active and inactive are the calls of the source. Rule as the data show it: active = growth inhibition above about 70%; inactive = the rest.

On to `Cc1cc(S(=O)(=O)NC(=NCC(=O)NN)NN)c(S)cc1Cl`, for which the growth inhibition in assay [1] is -9.85%; in assay [2], 2.65%; in assay [3] it was -16.6%; in assay [4], -6.95%; in assay [5], 1.3%.
In the same order, the values of `CCCCNCC1COc2cccc(OCC)c2O1` (stereo not drawn) are 17.1%, -0.1%, -2%, 9.7% and -6.75%.
With `O=C(O)/C=C/C(=O)Nc1cc(Cl)cc2c1-c1c(Cl)cc(Cl)cc1C2=O`, the growth inhibition in assay [1] was 30.9%; in assay [2] it was 8.95%; in assay [3], 31.6%; in assay [4] it was -52.6%; in assay [5], -4%.
In the same order, the values of `C=C(C)C(=O)OCC(CC)(COC(=O)C(=C)C)COC(=O)C(=C)C` are -9.25%, -19.6%, 8.35%, -2.05% and 18.6%.
In the same order, the values of `CN=C(NC#N)NCc1ccccc1` are 7.05%, 7.35%, -2.6%, 10.1% and 20.8%.
In the same order, the values of `CC(=O)NCC(OC(C)=O)c1ccc2c(c1)[nH]c1ccccc12` (stereo not drawn) are 17.1%, -6.5%, -3.3%, 10.1% and 11.2%.
In the case of `N#CCC1(O)c2ccccc2-c2ccccc21`, the growth inhibition was -11.9% in assay [1]; 7.45% in assay [2]; 8% in assay [3]; -6.25% in assay [4]; 1.4% in assay [5].
In the same order, the values of `O=C1CCC(=O)N1Cl` are 1.05%, -1%, -3.6%, -13.3% and -5.75%.
For `COc1ccccc1/C=N\NC(C)=O` the same measures were -9.9%, 6.05%, 5.35%, 2.25% and 6.05%.
For `Cc1c2sc3ccccc3[nH]c2nc2[nH]c3ccccc3sc12`, the growth inhibition in assay [1] was -24.9%; in assay [2], -10.7%; in assay [3] it was -25.1%; in assay [4] it was 2.35%; in assay [5] it was 11%.
In the same order, the values of `Cc1ccc(C(O)(c2ccc(C)cc2)C2CCCCC2=C(c2ccccc2)c2ccccc2)cc1` (stereo not drawn) are 10.8%, 3.45%, -14.2%, -7.35% and -0.25%.
In the case of `CCSC1C(N=[N+]=[N-])C(CO)OC1n1cnc2c(N)ncnc21` (stereo not drawn), the growth inhibition was 1.3% in assay [1]; -3.2% in assay [2]; 9.3% in assay [3]; 10.9% in assay [4]; -2% in assay [5].
Take `CC1CN(CCCOC(=O)Nc2cccc3ccccc23)CCN1Cc1ccccc1` (stereo not drawn): the growth inhibition was 81.2% (active) in assay [1]; 94% (active) in assay [2]; 95.8% (active) in assay [3]; 97.7% (active) in assay [4]; 82% (active) in assay [5].
For `O=C(Nc1ccc(CSc2ccc(Cl)cc2)o1)N1CCOCC1` the same measures were 15.7%, 8%, 40.8%, 20.9% and 38.4%.
Regarding `N#CC1CCCC/C1=N/NC(N)=O` (stereo not drawn), the growth inhibition in assay [1] is -11.9%; in assay [2] it was -6.65%; in assay [3], -13.6%; in assay [4], -6.05%; in assay [5], -6.65%.
For `Cc1ccc(NC(=O)c2cc3ccccc3c(N=Nc3ccccc3O)c2O)c(C)c1`, the growth inhibition was -11.9% in assay [1]; 5.4% in assay [2]; 9% in assay [3]; 9.85% in assay [4]; 12.6% in assay [5]; 10.7% in assay [6].
As to `Clc1ccccc1C(Nc1nc2ccccc2s1)Nc1nc2ccccc2s1`, the growth inhibition in assay [1] was 13.3%; in assay [2], 0.8%; in assay [3], -10.9%; in assay [4], 4.65%; in assay [5], -2%; in assay [6], 17.4%.
For the molecule `CC(Cl)C(O)C#N` (stereo not drawn), the growth inhibition in assay [1] was -25.1%; in assay [2] it was -3.35%; in assay [3], -10.8%; in assay [4], -8.2%; in assay [5], 1.6%; in assay [6], -16.2%.
Regarding `CCC(C(=O)O)c1ccc(OCc2ccccc2)cc1` (stereo not drawn), the growth inhibition is 15.7% in assay [1]; 2% in assay [2]; -10.2% in assay [3]; 18.7% in assay [4]; 8.05% in assay [5]; -2.95% in assay [6].
For `Cc1cc(N(CCC#N)CCC#N)ccc1/C(N=Nc1cccc(Cl)c1)=N/NC(=O)c1cc(Cl)ccc1O`, the growth inhibition in assay [1] was 21%; in assay [2], 4.9%; in assay [3], 26.8%; in assay [4], 10.3%; in assay [5], 33.6%; in assay [6], -59.4%.
`Cc1ccccc1NC(=O)CC(=O)N1N=C(N(CCC#N)c2ccccc2Cl)CC1c1ccccc1` (stereo not drawn): the growth inhibition was 4.1% in assay [1]; -10% in assay [2]; -39.3% in assay [3]; 16.4% in assay [4]; -10.1% in assay [5]; -8.3% in assay [6].
Consider `COC(=O)C(Cc1cn(C(C)=O)c2ccccc12)P(=O)(OC)OC` (stereo not drawn), for which the growth inhibition was -13.3% in assay [1]; -40.1% in assay [2]; -5.25% in assay [3]; 13% in assay [4]; 25.4% in assay [5]; -11.8% in assay [6].
On to `CC(=O)Nc1ccc(/C=C/c2ccc(N=C=S)c(S(=O)(=O)O)c2)c(S(=O)(=O)O)c1`, for which the growth inhibition was 9.5% in assay [1]; -4.4% in assay [2]; -19% in assay [3]; 10.1% in assay [4]; 1.4% in assay [5]; -13.5% in assay [6].

The values are drawn from PubChem BioAssay (NCI).
